Assay [1] has as its target Tyrosine-protein kinase Fer (Homo sapiens) (UniProt P16591). The note with it: at 1 µM.
The target in assay [2] is Tyrosine-protein kinase Fes/Fps (Homo sapiens) (UniProt P07332). The conditions noted are these: at 0.1 µM.
The target is the same in assay [3]. The conditions noted are these: at 1 µM.
Assay [4] addresses Fibroblast growth factor receptor 1 (Homo sapiens) (UniProt P11362). The note with it: at 0.1 µM.
Assay [5] has the same target. The note with it: at 1 µM.
For assay [6], the target named is Fibroblast growth factor receptor 2 (Homo sapiens) (UniProt P21802). The conditions noted are these: at 0.1 µM.
Assay [7] shares this target. The conditions noted are these: at 1 µM.
The target in assay [8] is Fibroblast growth factor receptor 3 (Homo sapiens) (UniProt P22607). The note with it: at 0.1 µM.
Assay [9] has the same target. The conditions noted are these: at 1 µM.
Assay [10] deals with Fibroblast growth factor receptor 4 (Homo sapiens) (UniProt P22455). The note with it: at 0.1 µM.
The target is the same in assay [11]. The note with it: at 1 µM.
Assay [12] addresses Tyrosine-protein kinase Fgr (Homo sapiens) (UniProt P09769). The conditions noted are these: at 0.1 µM.
Assay [13] shares this target. The conditions noted are these: at 1 µM.
Assay [14] addresses Vascular endothelial growth factor receptor 1 (Homo sapiens) (UniProt P17948). The note with it: at 0.1 µM.
Assay [15] has the same target. The note with it: at 1 µM.
The target of assay [16] is Receptor-type tyrosine-protein kinase FLT3 (Homo sapiens) (UniProt P36888). The note with it: at 0.1 µM.
Assay [17] shares this target. The note with it: at 1 µM.
Assay [18] relates to T1, Receptor-type tyrosine-protein kinase FLT3 (Homo sapiens), P36888 [D835Y].
T1 sequence (whole entry): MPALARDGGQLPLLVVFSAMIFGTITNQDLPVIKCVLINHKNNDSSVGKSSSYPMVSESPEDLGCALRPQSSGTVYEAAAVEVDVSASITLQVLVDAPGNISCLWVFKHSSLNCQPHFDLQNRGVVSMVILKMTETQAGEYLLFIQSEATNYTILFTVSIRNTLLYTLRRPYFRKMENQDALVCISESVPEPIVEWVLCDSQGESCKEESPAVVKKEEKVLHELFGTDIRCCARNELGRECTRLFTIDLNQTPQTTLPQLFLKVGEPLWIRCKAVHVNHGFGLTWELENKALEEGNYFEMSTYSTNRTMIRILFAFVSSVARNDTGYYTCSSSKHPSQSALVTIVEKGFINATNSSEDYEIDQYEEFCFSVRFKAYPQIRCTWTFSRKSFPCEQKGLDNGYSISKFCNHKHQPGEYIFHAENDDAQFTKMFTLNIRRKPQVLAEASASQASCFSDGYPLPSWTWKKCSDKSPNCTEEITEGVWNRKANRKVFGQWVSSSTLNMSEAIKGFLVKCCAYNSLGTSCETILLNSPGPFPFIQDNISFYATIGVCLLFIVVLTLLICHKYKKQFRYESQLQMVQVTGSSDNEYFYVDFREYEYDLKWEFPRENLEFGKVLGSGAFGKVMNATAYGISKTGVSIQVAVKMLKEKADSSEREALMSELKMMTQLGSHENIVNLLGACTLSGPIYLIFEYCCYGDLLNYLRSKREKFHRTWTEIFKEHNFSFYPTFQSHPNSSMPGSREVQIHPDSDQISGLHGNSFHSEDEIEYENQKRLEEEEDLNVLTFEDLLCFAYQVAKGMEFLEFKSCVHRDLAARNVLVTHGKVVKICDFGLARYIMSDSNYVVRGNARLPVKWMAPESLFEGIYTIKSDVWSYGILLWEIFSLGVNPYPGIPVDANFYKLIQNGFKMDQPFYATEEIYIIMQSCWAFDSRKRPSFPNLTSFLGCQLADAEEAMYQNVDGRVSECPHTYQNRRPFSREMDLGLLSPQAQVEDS
The note with it: at 0.1 µM.

The target of assay [19] is Non-receptor tyrosine-protein kinase TYK2 (Homo sapiens) (UniProt P29597). The note with it: at 1 µM.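 Further: values are mean percent inhibition of TYK2 kinase.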
Assay [20] concerns the target T2, Tyrosine-protein kinase receptor TYRO3 (Homo sapiens) (UniProt Q06418).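 Further: reported percentages are averaged inhibition values of TYRO3 kinase activity.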
T2 sequence (whole entry): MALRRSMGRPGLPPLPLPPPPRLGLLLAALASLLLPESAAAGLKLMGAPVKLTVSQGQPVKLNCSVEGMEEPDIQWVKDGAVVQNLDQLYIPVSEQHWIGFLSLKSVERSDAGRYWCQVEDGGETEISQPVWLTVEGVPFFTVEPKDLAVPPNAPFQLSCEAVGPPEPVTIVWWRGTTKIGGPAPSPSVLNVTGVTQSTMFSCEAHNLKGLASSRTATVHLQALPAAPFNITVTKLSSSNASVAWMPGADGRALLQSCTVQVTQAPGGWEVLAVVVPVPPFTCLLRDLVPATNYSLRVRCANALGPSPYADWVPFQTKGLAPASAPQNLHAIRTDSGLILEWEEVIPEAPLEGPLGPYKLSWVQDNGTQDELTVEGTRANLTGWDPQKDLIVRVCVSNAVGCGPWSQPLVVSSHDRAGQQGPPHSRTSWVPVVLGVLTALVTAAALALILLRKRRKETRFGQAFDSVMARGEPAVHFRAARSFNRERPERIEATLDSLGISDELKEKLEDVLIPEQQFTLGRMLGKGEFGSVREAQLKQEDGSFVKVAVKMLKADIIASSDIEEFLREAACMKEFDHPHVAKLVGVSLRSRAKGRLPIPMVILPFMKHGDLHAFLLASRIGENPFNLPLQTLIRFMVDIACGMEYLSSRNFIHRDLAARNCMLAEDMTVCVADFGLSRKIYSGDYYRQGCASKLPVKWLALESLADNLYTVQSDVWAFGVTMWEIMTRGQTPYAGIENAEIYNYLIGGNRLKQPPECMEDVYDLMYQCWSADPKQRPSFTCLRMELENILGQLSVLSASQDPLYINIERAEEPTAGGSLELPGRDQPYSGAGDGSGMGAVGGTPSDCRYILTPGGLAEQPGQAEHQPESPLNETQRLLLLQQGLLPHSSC
The note with it: at 0.1 µM.

Non-receptor tyrosine-protein kinase TYK2 (Homo sapiens), sequence (P29597 whole entry): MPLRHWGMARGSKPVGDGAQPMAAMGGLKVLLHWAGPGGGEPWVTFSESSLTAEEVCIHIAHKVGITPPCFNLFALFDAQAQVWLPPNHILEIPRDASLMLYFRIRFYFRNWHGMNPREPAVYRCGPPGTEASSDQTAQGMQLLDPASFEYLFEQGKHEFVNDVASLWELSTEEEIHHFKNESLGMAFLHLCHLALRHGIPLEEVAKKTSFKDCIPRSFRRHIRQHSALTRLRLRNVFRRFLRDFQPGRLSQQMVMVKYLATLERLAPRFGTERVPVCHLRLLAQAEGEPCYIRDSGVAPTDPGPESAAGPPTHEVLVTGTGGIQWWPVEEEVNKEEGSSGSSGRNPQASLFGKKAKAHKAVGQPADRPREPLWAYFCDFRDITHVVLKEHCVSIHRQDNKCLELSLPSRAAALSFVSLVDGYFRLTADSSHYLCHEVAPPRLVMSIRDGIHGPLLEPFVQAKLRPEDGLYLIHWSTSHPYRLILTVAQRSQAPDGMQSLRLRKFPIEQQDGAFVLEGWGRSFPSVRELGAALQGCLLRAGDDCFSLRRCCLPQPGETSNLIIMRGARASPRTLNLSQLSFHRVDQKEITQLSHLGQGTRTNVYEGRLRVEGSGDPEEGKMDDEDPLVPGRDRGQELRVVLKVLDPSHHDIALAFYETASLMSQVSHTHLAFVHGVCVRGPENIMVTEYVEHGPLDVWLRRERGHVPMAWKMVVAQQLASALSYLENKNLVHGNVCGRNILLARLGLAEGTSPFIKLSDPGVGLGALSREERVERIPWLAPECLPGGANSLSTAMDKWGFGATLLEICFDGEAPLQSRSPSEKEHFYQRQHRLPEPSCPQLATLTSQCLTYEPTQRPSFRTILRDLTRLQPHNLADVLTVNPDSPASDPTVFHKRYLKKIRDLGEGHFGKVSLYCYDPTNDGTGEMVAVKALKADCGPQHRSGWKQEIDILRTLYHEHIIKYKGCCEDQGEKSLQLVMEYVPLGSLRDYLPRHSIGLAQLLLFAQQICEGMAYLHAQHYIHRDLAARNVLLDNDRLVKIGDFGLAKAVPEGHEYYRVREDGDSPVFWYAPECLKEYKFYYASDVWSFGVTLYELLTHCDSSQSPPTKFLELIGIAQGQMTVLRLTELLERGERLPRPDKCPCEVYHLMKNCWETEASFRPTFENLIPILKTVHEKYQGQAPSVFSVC
Tyrosine-protein kinase Fer (Homo sapiens), sequence (P16591 whole entry, looked up): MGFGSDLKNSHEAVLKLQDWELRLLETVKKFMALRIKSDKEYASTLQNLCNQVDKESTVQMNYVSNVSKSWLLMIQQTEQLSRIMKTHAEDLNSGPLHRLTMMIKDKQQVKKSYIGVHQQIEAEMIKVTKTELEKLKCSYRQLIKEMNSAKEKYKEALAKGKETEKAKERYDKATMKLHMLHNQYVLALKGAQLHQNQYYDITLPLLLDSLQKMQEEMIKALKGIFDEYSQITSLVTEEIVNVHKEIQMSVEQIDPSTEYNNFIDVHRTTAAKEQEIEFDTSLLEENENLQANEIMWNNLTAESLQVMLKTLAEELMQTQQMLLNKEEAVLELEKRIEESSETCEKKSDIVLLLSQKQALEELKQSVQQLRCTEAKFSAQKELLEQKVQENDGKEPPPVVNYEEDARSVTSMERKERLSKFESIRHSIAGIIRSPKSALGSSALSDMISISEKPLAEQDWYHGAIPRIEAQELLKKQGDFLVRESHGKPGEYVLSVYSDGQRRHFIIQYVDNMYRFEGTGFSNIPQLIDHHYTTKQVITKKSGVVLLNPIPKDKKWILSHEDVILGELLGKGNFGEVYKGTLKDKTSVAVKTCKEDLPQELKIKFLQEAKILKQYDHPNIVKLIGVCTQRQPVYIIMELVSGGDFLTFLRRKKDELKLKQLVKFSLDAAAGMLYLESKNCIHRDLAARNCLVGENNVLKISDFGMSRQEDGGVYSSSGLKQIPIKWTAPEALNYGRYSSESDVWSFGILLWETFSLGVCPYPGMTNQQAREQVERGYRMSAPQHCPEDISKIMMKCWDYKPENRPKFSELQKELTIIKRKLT
Fibroblast growth factor receptor 2 (Homo sapiens), sequence (P21802 22-821 limits assumed): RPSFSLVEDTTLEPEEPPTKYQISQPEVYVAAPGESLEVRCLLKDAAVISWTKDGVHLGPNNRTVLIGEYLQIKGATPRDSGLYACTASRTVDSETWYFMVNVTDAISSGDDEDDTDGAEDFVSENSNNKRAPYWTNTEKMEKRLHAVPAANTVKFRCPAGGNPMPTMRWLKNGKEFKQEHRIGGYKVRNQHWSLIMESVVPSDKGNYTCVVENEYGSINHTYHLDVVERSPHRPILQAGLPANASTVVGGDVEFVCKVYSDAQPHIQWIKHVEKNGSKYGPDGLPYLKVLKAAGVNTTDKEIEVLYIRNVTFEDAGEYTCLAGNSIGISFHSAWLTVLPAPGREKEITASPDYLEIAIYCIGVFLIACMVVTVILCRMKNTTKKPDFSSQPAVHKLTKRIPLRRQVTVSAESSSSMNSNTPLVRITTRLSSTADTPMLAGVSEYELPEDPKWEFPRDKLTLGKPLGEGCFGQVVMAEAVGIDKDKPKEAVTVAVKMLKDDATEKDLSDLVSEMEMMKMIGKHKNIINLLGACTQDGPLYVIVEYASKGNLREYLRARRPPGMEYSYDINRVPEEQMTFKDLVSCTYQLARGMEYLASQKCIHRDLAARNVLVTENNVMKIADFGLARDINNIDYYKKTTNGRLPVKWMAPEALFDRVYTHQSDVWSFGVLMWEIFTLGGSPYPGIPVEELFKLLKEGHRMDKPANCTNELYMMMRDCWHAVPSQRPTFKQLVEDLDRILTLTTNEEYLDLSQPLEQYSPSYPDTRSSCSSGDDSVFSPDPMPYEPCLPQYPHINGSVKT
Fibroblast growth factor receptor 4 (Homo sapiens), sequence (P22455 22-802 limits assumed): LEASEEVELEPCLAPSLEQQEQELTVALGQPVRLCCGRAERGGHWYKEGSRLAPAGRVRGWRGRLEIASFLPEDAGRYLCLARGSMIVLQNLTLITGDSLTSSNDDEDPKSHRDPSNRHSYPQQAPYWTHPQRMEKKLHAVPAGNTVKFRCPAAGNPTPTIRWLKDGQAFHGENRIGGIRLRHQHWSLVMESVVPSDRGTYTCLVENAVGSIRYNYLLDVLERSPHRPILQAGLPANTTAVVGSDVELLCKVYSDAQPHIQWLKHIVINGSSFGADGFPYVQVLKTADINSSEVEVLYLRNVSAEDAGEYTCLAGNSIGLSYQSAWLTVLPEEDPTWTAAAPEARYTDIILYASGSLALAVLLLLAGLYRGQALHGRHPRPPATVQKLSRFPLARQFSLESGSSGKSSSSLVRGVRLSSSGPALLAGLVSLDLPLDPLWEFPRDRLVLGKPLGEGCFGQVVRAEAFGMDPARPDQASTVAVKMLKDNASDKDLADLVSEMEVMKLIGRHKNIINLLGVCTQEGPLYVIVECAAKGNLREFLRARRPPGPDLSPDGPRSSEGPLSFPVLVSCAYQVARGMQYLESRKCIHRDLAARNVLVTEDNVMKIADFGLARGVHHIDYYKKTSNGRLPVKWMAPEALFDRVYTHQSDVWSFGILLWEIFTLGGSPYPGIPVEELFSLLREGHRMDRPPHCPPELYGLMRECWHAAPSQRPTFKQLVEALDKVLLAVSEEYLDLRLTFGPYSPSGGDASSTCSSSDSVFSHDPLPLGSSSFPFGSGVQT
Tyrosine-protein kinase Fgr (Homo sapiens), sequence (P09769 2-529 limits assumed): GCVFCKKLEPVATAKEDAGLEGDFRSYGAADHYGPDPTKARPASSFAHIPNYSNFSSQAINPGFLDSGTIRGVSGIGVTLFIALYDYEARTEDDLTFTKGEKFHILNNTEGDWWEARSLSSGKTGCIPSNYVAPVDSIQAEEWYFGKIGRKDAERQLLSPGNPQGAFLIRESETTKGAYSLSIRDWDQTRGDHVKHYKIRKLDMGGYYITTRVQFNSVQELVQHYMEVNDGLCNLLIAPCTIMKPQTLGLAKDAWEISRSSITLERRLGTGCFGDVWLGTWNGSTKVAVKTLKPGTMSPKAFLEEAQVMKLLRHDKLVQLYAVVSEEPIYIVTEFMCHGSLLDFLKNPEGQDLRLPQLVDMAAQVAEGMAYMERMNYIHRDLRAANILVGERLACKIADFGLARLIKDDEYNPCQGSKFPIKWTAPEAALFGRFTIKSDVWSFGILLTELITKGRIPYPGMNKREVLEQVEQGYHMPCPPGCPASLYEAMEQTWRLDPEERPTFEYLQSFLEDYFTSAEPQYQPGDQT
Tyrosine-protein kinase Fes/Fps (Homo sapiens), sequence (P07332 whole entry): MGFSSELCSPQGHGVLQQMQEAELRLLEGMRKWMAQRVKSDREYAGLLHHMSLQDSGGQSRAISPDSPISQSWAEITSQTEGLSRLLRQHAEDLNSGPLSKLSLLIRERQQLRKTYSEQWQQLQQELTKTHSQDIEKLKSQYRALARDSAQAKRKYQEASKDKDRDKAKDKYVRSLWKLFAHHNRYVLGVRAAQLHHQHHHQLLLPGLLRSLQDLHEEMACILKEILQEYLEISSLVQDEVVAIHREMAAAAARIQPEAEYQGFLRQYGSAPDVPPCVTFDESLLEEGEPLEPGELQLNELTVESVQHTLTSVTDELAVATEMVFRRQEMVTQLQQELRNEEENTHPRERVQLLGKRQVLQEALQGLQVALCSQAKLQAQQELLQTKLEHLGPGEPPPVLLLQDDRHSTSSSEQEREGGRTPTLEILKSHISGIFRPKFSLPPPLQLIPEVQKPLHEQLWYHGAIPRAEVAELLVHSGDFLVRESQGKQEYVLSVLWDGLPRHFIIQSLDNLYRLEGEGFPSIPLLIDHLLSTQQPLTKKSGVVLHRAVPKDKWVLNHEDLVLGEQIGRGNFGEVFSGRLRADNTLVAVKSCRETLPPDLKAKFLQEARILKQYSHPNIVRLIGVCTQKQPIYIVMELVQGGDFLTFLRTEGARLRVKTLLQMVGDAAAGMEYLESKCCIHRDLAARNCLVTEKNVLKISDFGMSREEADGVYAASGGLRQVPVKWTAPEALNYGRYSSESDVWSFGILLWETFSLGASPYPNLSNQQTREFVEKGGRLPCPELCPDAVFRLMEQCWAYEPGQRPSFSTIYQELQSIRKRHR

Take `O=C1NC(=O)C(N2CCc3ccccc32)=C1c1ccc(Cl)cc1`: the inhibition in assay [1] was 6.71%; in assay [2], 4.08%; in assay [3], 7.35%; in assay [4], 5.27%; in [5], 13%; in assay [6], 6.84%. Also, the inhibition in assay [7] was 14%; in assay [8] it was 8.07%; in assay [9], 11.6%; in assay [10] it was -1.04%; in assay [11], 1.44%; in assay [12] it was 2.39%. Moreover, the inhibition was 8.07% in assay [13]; 1.82% in assay [14]; 5.14% in assay [15]; 2.06% in [16]; 5.05% in assay [17]; -2.14% in assay [18]. The inhibition in [19] was -4.27%; in [20] it was 3.4%.

With `NCc1ccc(-c2nc(-c3ccc(Cl)c(O)c3)c(-c3ccncc3)[nH]2)cc1`, the inhibition in assay [1] is 2.5%; in [2], 0.2%; in assay [3], 1.79%; in assay [4], -0.32%; in [5] it was 1.38%; in assay [6], -0.38%. Further, the inhibition in assay [7] is 6.76%; in assay [8] it was 0.23%; in assay [9], 5.11%; in [10], -5.87%; in [11] it was 2.75%; in assay [12], 4.3%. Besides, the inhibition in [13] is 32.8%; in assay [14], 19.8%; in assay [15], 70.6%; in assay [16] it was -0.2%; in assay [17], 3.28%; in assay [18], 2.87%. Further, the results for the inhibition in assay [19] and in [20] were -1.84% and 0.69%, respectively.

`Fc1cccc(COc2ccc(Nc3ncnc4cc(-c5ccc[nH]5)sc34)cc2Cl)c1`: the inhibition is 2.81% in assay [1]; 1.96% in [2]; 1.5% in assay [3]; -1.92% in [4]; 4.48% in [5]; -1.83% in assay [6]. Further, the inhibition was 0.05% in assay [7]; -1% in assay [8]; -3.31% in assay [11]; 3.74% in assay [12]; 11% in assay [13]; -0.98% in [14]. Moreover, the inhibition in assay [15] is 1.18%; in [16], -0.44%; in assay [17] it was 2.33%; in assay [18], 2.49%; in [19] it was 0.5%; in assay [20] it was 2.87%.

As to `CCn1c(-c2nonc2N)nc2c(N3CCCC3)nccc21`, the inhibition is 2.34% in assay [1]; -2.72% in assay [2]; -3.78% in assay [3]; -3.71% in assay [4]; -1.9% in assay [5]; -4% in assay [6]. For the same compound, the inhibition in assay [7] is -1.03%; in assay [8], 0.34%; in assay [9], -0.31%; in [10], 3.05%; in assay [11], -0.48%; in assay [12], -0.82%. Besides, the inhibition in assay [13] is -0.02%; in [14] it was -0.79%; in [15] it was -0.61%; in assay [16] it was -0.78%; in assay [17], -2%; in assay [18] it was -4.93%. For the same compound, the inhibition in assay [19] is 4.26%; in [20], -1.31%.

Regarding `Cc1cc(O)cc(C)c1/C=C/c1cncc(-c2nn[nH]n2)c1`, the inhibition was found to be 11.9% in assay [1]; 2.28% in assay [2]; 3.8% in assay [3]; 2.34% in [4]; 3.83% in assay [5]; 1.54% in [6]. The inhibition in assay [7] is 13.3%; in [8], 3.74%; in [9], 2.92%; in assay [10] it was -9.13%; in [11], 0.95%; in assay [12], 9.4%. The inhibition in [13] is 51.5%; in [14], 3.27%; in [15] it was 5.69%; in assay [16] it was 2.5%; in assay [17] it was 4.37%; in assay [18], -2.23%. Besides, the results for the inhibition in assay [19] and in assay [20] were -2.7% and 3.72%, respectively.

With `COc1ccc(COc2ccc(Cc3cnc(N)nc3N)cc2OC)cc1`, the inhibition in assay [1] was 2.33%; in [2], 1.72%; in assay [3] it was 2.24%; in assay [4], 1.78%; in [5] it was 2.1%; in [6], 1.46%. Besides, the inhibition in assay [7] is 6.83%; in assay [8], 2.29%; in assay [9] it was 0.98%; in assay [10], 3.95%; in assay [11] it was 3.16%; in assay [12] it was -0.01%. The inhibition in [13] is 4.25%; in assay [14] it was 1.03%; in assay [15], 2.11%; in [16], -1.11%; in assay [17], 1.13%; in assay [18], -4.6%. The inhibition in [19] is 0.26%; in assay [20], 0.79%.

On to `Nc1ncnc2occ(-c3ccc(NC(=O)Nc4cc(C(F)(F)F)cc(C(F)(F)F)c4)cc3)c12`, for which the inhibition was 22% in [1]; 1.31% in assay [2]; 4.84% in assay [3]; 9.08% in assay [4]; 43.7% in assay [5]; 23.3% in assay [6]. The inhibition amounted to 68.8% in [7]; 10.8% in assay [8]; 52.8% in [9]; 3.02% in assay [10]; 9.49% in assay [11]; 1.01% in assay [12]. The inhibition in [13] came out at 15.9%; in [14] it was 23.4%; in [15], 73.9%; in assay [16], 19%; in [17], 78.3%; in [18], 12.8%. The values for the inhibition in [19] and in assay [20] were -5.22% and 2.97%, respectively.

The inhibition is the change of the read-out against control, counted positive when it falls.
